Assay results published in PubChem BioAssay AID1159580 (chemical genetic matrix, 2015).
The campaign covered roughly 5,500 compounds. About 2,000 (36%) were called active. Inconclusive results (about 18%) are left out. No stated cut-off is given here; in the data, active means normalized growth mostly below about 0.91 (no sharp cut-off); inconclusive means no clear call, values can overlap the other calls; inactive means mostly above about 0.92. The list shows a part of the results.

Assay: chemical genetic growth profiling, strain panel (AID 1159580);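 further: tested at 20 µM; growth read once vehicle control cultures reached saturation at 30 °C; 1 = growth at the plate median or of vehicle wells; lower values mean less growth of the strain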
Settings: S. cerevisiae deletion strains, growth OD

Measured: normalized growth

CC(=O)Nc1ccc(S(=O)(=O)c2ccc(NC(C)=O)cc2)cc1
inactive: locus YAL021C, strain ccr4, active compounds read low 1.03 | locus YAL026C, strain drs2, active compounds read low 1.02 | locus YAL030W, strain snc1, active compounds read low 1.02 | locus YBL061C, strain skt5, active compounds read low 1.02 | locus YBR009C, strain hhf1, active compounds read low 0.997 | locus YBR023C, strain chs3, active compounds read low 1.01 | locus YBR171W, strain sec66, active compounds read low 1.02 | locus YBR231C, strain swc5, active compounds read low 1.02 | locus YBR279W, strain paf1, active compounds read low 1.01 | locus YCL011C, strain gbp2, active compounds read low 1.01 | locus YCL016C, strain dcc1, active compounds read low 0.995 | locus YCL069W, strain vba3, active compounds read low 1.02 | locus YCR088W, strain abp1, active compounds read low 1.01 | locus YDL005C, strain med2, active compounds read low 1.01 | locus YDL040C, strain nat1, active compounds read low 1.02 | locus YDR001C, strain nth1, active compounds read low 1.02 | locus YDR069C, strain doa4, active compounds read low 1.02 | locus YDR137W, strain rgp1, active compounds read low 1.03 | locus YDR159W, strain sac3, active compounds read low 0.97 | locus YDR195W, strain ref2 1.02 | locus YDR297W, strain sur2, active compounds read low 1.01 | locus YDR334W, strain swr1, active compounds read low 1.02 | locus YDR335W, strain msn5, active compounds read low 1.01 | locus YDR392W, strain spt3, active compounds read low 0.998 | locus YEL003W, strain gim4, active compounds read low 1.02 | locus YEL037C, strain rad23, active compounds read low 1.02 | locus YEL061C, strain CIN8 (second series), active compounds read low 1.02 | locus YER015W, strain faa2, active compounds read low 1.02 | locus YER016W, strain bim1, active compounds read low 0.996 | locus YER111C, strain swi4, active compounds read low 1.01 | locus YER155C, strain BEM2 (second series), active compounds read low 1.04 | locus YFR010W, strain ubp6, active compounds read low 1.01 | locus YGL167C, strain pmr1, active compounds read low 1.01 | locus YGL173C, strain kem1, active compounds read low 1.02 | locus YGL227W, strain vid30, active compounds read low 1.01 | locus YGL240W, strain doc1, active compounds read low 1.02 | locus YGL253W, strain hxk2, active compounds read low 1 | locus YHR013C, strain ard1, active compounds read low 1.03 | locus YHR027C, strain rpn1, active compounds read low 1.01 | locus YHR030C, strain SLT2, active compounds read low 1.07 | locus YHR079C, strain IRE1, active compounds read low 1.09 | locus YHR142W, strain chs7, active compounds read low 1.02 | locus YJL092W, strain hpr5, active compounds read low 1 | locus YJL095W, strain BCK1 (second series), active compounds read low 1.01 | locus YJL095W, strain BCK1, active compounds read low 1.01 | locus YJL115W, strain asf1, active compounds read low 1.02 | locus YJL129C, strain trk1, active compounds read low 0.999 | locus YJL154C, strain vps35, active compounds read low 1.02 | locus YJL164C, strain tpk1, active compounds read low 1 | locus YJL166W, strain qcr8, active compounds read low 1.02 | locus YJL187C, strain SWE1, active compounds read low 1.01 | locus YJR066W, strain TOR1, active compounds read low 0.988 | locus YKL160W, strain elf1, active compounds read low 1.01 | locus YKR026C, strain gcn3, active compounds read low 0.999 | locus YKR091W, strain srl3, active compounds read low 1.01 | locus YLL001W, strain dnm1, active compounds read low 1.01 | locus YLL026W, active compounds read low 1.01 | locus YLL041C, strain sdh2, active compounds read low 0.997 | locus YLR027C, strain aat2, active compounds read low 1 | locus YLR113W, strain HOG1, active compounds read low 0.972 | locus YLR221C, strain rsa3, active compounds read low 0.987 | locus YLR258W, strain gsy2, active compounds read low 1.02 | locus YLR262C, strain YPT6 (second series), active compounds read low 1.04 | locus YLR320W, strain mms22, active compounds read low 1.03 | locus YLR342W, strain FKS1, active compounds read low 1.01 | locus YLR357W, strain rsc2, active compounds read low 1.01 | locus YLR370C, strain arc18, active compounds read low 1.01 | locus YLR384C, strain iki3, active compounds read low 1.01 | locus YML120C, strain ndi1, active compounds read low 1.03 | locus YMR058W, strain fet3, active compounds read low 1.01 | locus YMR125W, strain sto1, active compounds read low 1.01 | locus YMR129W, active compounds read low 1.02 | locus YMR205C, strain PFK2, active compounds read low 1.01 | locus YMR231W, strain pep5, active compounds read low 1.01 | locus YNL071W, strain lat1, active compounds read low 1.02 | locus YNL183C, strain NPR1, active compounds read low 0.971 | locus YNL209W, strain ssb2, active compounds read low 1.01 | locus YNL248C, strain rpa49, active compounds read low 1.02 | locus YNL322C, strain KRE1 (second series), active compounds read low 1.01 | locus YNR049C, strain mso1, active compounds read low 1.01 | locus YOR001W, strain rrp6, active compounds read low 1.02 | locus YOR070C, strain gyp1, active compounds read low 1.01 | locus YOR080W, strain dia2, active compounds read low 1.02 | locus YOR083W, strain WHI5, active compounds read low 0.979 | locus YOR106W, strain vam3, active compounds read low 1.02 | locus YOR231W, strain MKK1, active compounds read low 1.05 | locus YOR265W, strain rbl2, active compounds read low 1.01 | locus YOR270C, strain vph1, active compounds read low 1.02 | locus YOR290C, strain snf2, active compounds read low 1.01 | locus YPL051W, strain arl3, active compounds read low 1.01 | locus YPL078C, strain atp4, active compounds read low 1.02 | locus YPL106C, strain sse1, active compounds read low 1.02 | locus YPL240C, strain hsp82, active compounds read low 1 | locus YPL256C, strain CLN2, active compounds read low 1.08
